Screens: PubChem BioAssay, several laboratories
Sampled rows, rich in hits. Any-hit rate of the full collection: about 1.8%.
APOBEC3G inh: blocks human APOBEC3G single-stranded DNA deamination | Q9HC16 | recombinant A3G, ssDNA deamination FAM/TAMRA fluorescence | inhibition, % at 20 µM | hit rate 0.28% among 330,000 | AID 493012;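 active = inhibition of at least 40% at 20 µM, with no more than 30% in the related APOBEC3A deaminase screen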
Target sequence (Q9HC16 whole entry, looked up): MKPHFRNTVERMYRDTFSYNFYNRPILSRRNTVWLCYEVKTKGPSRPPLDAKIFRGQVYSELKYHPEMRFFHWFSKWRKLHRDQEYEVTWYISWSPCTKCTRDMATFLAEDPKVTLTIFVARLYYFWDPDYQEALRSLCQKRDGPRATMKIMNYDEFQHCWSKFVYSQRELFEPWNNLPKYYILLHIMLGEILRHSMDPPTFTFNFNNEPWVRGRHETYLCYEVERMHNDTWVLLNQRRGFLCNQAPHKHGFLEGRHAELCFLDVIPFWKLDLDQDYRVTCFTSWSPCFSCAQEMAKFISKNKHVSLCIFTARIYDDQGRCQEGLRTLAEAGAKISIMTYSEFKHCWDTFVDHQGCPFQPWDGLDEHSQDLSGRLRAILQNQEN
A3A deaminase: human APOBEC3A DNA deaminase inhibition | P31941 | recombinant A3A, FAM/TAMRA ssDNA deamination fluorescence | inhibition, % at 20 µM | hit rate 0.41% among 330,000;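 active = at least 40% inhibition at 20 µM here, with at most 30% in a related deaminase screen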
Target sequence (P31941 whole entry, looked up): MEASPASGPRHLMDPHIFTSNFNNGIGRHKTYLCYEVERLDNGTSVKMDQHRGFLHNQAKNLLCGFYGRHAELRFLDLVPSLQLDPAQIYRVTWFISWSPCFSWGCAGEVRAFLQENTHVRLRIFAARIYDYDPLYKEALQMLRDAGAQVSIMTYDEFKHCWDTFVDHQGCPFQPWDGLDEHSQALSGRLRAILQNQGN
VLA-4 inh: inhibition in a human VLA-4 binding assay; P13612; VLA-4 expressing cells, ligand binding flow cytometry; inhibition, % (about 7 µM as worked out from the volumes in the protocol); hit rate 0.2% among 330,000; in the data active = inhibition above about 50%
beta cell repl: induces beta-cell replication in MIN6 cells; hit rate 0.29% among 330,000; proliferation, % at 10 µM; MIN6 cells proliferation, ATPlite luminescence, 48 h; cells starved in 0.2% serum; 100% = growth in 10% serum;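 active = compounds whose signal lies at least 3.5 SD above the mean of all wells on their plate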
NRP1-CendR mod: NRP-1/CendR interaction modulation | O14786 | FAM-RPARPAR peptide binding to NRP-1, fluorescence polarization | inhibition, % at 25 µM | hit rate 0.85% among 360,000 | AID 602438;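 active = inhibition or corrected inhibition above about 18%, plus a signal ratio from 0.5 to 1.5, limit read from the data, passing the limit was not always enough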
VLA-4 mod pick: human VLA-4 allosteric modulation in cherry picked compounds | shares compounds with VLA-4 inh | U937 cells, HUTS-21 LIBS mAb binding, flow cytometry; LDV ligand present at threefold Kd | inhibition, % at 6.7 µM | hit rate 2% among 1,300; in the data active = inhibition above about 40%
Large screens that a line does not name were inactive (follow-up assays come after a bar, where shown).

Cc1c(C)c2c(OCC(=O)N[C@@H](Cc3ccccc3)C(=O)O)cc3c(c2oc1=O)CCC(C)(C)O3	VLA-4 inh 64.3 | VLA-4 mod pick inactive
Cc1cc(Nc2ccccc2)nc2cc(O)ccc12	VLA-4 inh 56.0 | VLA-4 mod pick inactive
O=C(Cn1c(=O)oc2ccccc21)Nc1ccc(Br)cc1	none | VLA-4 mod pick inactive
Cc1cccc(NS(=O)(=O)c2ccc(C)c(C(=O)NNC(=O)c3csc(N4CCOCC4)n3)c2)c1	none (no result: APOBEC3G inh, A3A deaminase, VLA-4 inh, beta cell repl)
CC1(C)C(C(=O)OCC(Cl)(Cl)Cl)N2C(=O)C(NC(=O)Cc3ccccc3)C2S1=O (centres undefined)	none
COc1c2occc2c(OC)c2c(=O)cc(C)oc12	VLA-4 inh 51 | VLA-4 mod pick inactive
Cc1nnc(SCC(=O)NNC(=O)COc2ccc(Cl)cc2)n1C	none
O=C(NCCC1=CCCCC1)C1CCN(c2nnc(-n3cccc3)s2)CC1	VLA-4 inh 56.2 | VLA-4 mod pick inactive
O=C(CCSc1ccc(Br)cc1)c1ccc(O)cc1	none | VLA-4 mod pick inactive
COc1ccc(/C=C/C(=O)OCC(=O)NC2CCCCCCC2)cc1	none
Cc1ccc(NC(=O)C2CCN(C(=O)c3ccc(Cl)cc3)CC2)nc1	none | VLA-4 mod pick inactive
O=c1c2[nH]c3ccc(F)cc3c2ncn1C1CCCCC1	VLA-4 inh 96.0 | VLA-4 mod pick inactive
Cc1ccnc(NS(=O)(=O)c2ccc(N)cc2)n1	none | VLA-4 mod pick inactive
COc1cc(CCCN2C(=O)C(=O)NC[C@@H]2CCCCN)cc(OC)c1OC	none | VLA-4 mod pick inactive
COc1cc(NS(=O)(=O)c2ccc(N)cc2)ncn1	VLA-4 inh 63 (no result: NRP1-CendR mod) | VLA-4 mod pick inactive
CSc1nnc(Cc2cc(=O)[nH]c(=O)[nH]2)n1-c1cccc(C)c1	none
COc1cc(C(=O)OCC(=O)Nc2c(F)c(F)c(F)c(F)c2F)cc(OC)c1OC	NRP1-CendR mod 21.1 | VLA-4 mod pick inactive
CCCCC1=CC2=CC(=O)C(C)(OC(=O)CC)C(=O)C2=CN1CC(C)C (centres undefined)	none
O=C(CN1CCN(S(=O)(=O)c2ccccc2)CC1)Nc1ccccc1C(=O)NC1CC1	none
O=C(Cn1c(=O)c2c(ncn2Cc2ccccc2)n(Cc2ccccc2)c1=O)N1CCc2ccccc21	none
CSc1nc2c(=S)[nH]c(=S)[nH]c2s1	none (no result: APOBEC3G inh, A3A deaminase, VLA-4 inh, beta cell repl)
CC(=O)c1cccc(CN2CCCC(C(=O)Nc3ccc(-c4ccco4)cc3)C2)c1 (centres undefined)	none
CSC[C@H](NC(=O)COc1cc2c(c3oc(=O)c(C)c(C)c13)CCC(C)(C)O2)C(=O)O	none
O=c1c2[nH]c3ccc(F)cc3c2ncn1Cc1ccncc1	none | VLA-4 mod pick inactive
O=C(Nc1ccc(Br)cc1)Nc1ccccc1Cl	none | VLA-4 mod pick inactive
COc1ccc(C(=O)NCCCOC(C)C)cc1OC1CCN(C(C)=O)CC1	none
CNC(=S)N1N=C(c2ccc(Br)cc2)CC1c1ccc(Br)cc1 (centres undefined)	none
COc1ccc(C(=O)N2CCC(C(=O)Nc3ccc(OC)c(OC)c3)CC2)cc1	none | VLA-4 mod pick inactive
O=C(Cn1c(=O)oc2ccccc21)NCCc1ccccc1	none | VLA-4 mod pick inactive
Cc1ccc(S(=O)(=O)/N=C(/Nc2ccc(F)cc2F)c2ccccc2)cc1	none
CCOc1cc(C(=O)Nc2ccc3c(c2)OCO3)ccc1OCCOc1ccccc1Cl	none
CCC(=NCCc1c(C)[nH]c2ccc(C)cc12)C1=C(O)CC(c2ccccc2)CC1=O (centres undefined)	none | VLA-4 mod pick inactive
CCOC(=O)C(CC)(CC)C(=O)/C=C/c1ccc(Br)cc1	VLA-4 inh 90 | VLA-4 mod pick inactive
O=C([O-])c1cc(-c2ccccc2)cc(-c2ccccc2)[n+]1CCc1ccc(Cl)cc1	none (no result: APOBEC3G inh, A3A deaminase, VLA-4 inh, beta cell repl)
Cc1cccc(-n2c(Cc3cc(=O)[nH]c(=O)[nH]3)nnc2SCC(=O)N2CCCCC2)c1	VLA-4 inh 54 | VLA-4 mod pick inactive
COC1=CC(=O)C[C@@H](C)[C@]12Oc1c(Cl)c(OC)cc(OC)c1C2=O	VLA-4 inh 54.2 | VLA-4 mod pick inactive
CCOc1ccc(-c2[nH]nc3c2C(c2ccc(O)cc2)C(C#N)=C(N)O3)cc1 (centres undefined)	none
Cc1ccc(C(=O)N2CCC(C(=O)NC3CCCCCC3)CC2)cc1	none
CCC(=O)Nc1ccc(C(=O)COC(=O)c2sc(C)nc2C)cc1	none (no result: VLA-4 inh)
CSCCC(NC(=O)c1ccccc1)C(=O)N1CC=C(c2ccccc2)CC1 (centres undefined)	none
CCN1C(=O)Cc2cc(S(=O)(=O)NCCc3ccccc3)ccc21	none | VLA-4 mod pick inactive
O=C(O)/C=C/c1cn(-c2ccccc2)nc1-c1ccc2c(c1)OCCO2	none
CCO[C@H]1OC(C(=O)Nc2ccccc2)=C[C@@H](c2coc3ccccc3c2=O)[C@@H]1CCCO	none
Cc1cc(C)n(CCCNC(=O)c2ccc(C)o2)n1	none
Clc1ccc2c(N/N=C/c3cccnc3)ccnc2c1	none
CC(C)c1ccccc1-n1c(SCC(=O)N2CCc3ccccc3C2)nc2ccccc2c1=O	VLA-4 inh 55 | VLA-4 mod pick inactive
CCOC(=O)c1ccc(-c2c(-c3ccc(OC)cc3)oc(=O)c3cc(OC)c(OC)cc23)cc1F	none
Cc1c(C(=O)OCCOC(C)C)[nH]c2c1C(=O)CC(c1ccco1)C2 (centres undefined)	none
Cc1ccccc1C(=O)OCC(=O)N(C)c1ccccc1	none
O=C(O)Cn1nnc(COc2ccccc2)n1	none
COc1ccc(NC(=O)Cn2c(=O)oc3cc(Cl)ccc32)c(OC)c1	none | VLA-4 mod pick inactive
CC(=O)Nc1ccc(NC(=O)COc2ccc(S(=O)(=O)N3CCCC3)cc2)cc1	none
CN(CC(=O)Nc1cccc(F)c1)C(=O)CCc1nc2sc3c(c2c(=O)[nH]1)CCCC3	none
CCCn1nc([N+](=O)[O-])c(C(C#N)c2nc3ccccc3o2)c(Cl)c1=O (centres undefined)	none
Clc1ccc2c(N/N=C/c3ccc(Br)cc3)ccnc2c1	VLA-4 inh 50.8 (no result: APOBEC3G inh, A3A deaminase, beta cell repl) | VLA-4 mod pick inactive
COc1ccccc1NC(=O)CSc1nnc(CC(=O)Nc2ccccc2F)n1C	none
CC1(C)C(C(=O)O)N2C(=O)C(NC(=O)Cc3ccccc3)C2S1=O (centres undefined)	VLA-4 inh 59 | VLA-4 mod pick inactive
Cc1ccc(OCC(=O)OCC(=O)NC2CC2)cc1C	none
CCOC(=O)COc1ccccc1/C=C\[N+](=O)[O-]	VLA-4 inh 50 (no result: APOBEC3G inh, A3A deaminase, beta cell repl) | VLA-4 mod pick 43
O=C(Cn1c(=O)oc2ccccc21)Nc1ccc(Cl)cc1Cl	none | VLA-4 mod pick inactive
O=C(c1ccc(OCc2cn3ccccc3n2)cc1)N1CCN(S(=O)(=O)c2ccccc2F)CC1	none (no result: VLA-4 inh)
CN(CC(=O)Nc1ccc(F)cc1)C(=O)C1CCCC1	none
CCOc1ccccc1/C=C(/C#N)C(N)=O	none | VLA-4 mod pick inactive
COc1cccc(NC(=O)CN(C2=NC3CS(=O)(=O)CC3S2)c2cccc(C)c2)c1 (centres undefined)	none
